Test systems include DU-145 prostate; K-562 leukemia; MALME-3M melanoma; MDA-MB-231 breast; RXF 393 renal; SF-268 CNS; SF-295 CNS; SF-539 CNS; UACC-257 melanoma; M14 melanoma; HCT-15 colon; HT29 colon; SNB-75 CNS; SNB-19 CNS; U251 CNS; PC-3 prostate; SK-MEL-5 melanoma; UACC-62 melanoma; LOX IMVI melanoma; SK-MEL-28 melanoma.
Holding throughout (assay): NCI-60 one-dose screen, 48 h (100 = growth as untreated, 0 = no growth, -100 = all killed)
Holding throughout (settings): 10 µM unless noted

Among the data in PubChem BioAssay (NCI) are growth values, retold here.

The panel holds about 83,000 compounds, 20% with a hit somewhere; the sample as a whole holds those more often.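 In brief: 96-well plates, 48 h treatment, single concentration, percent growth endpoint.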 A number with no mark means an inactive call. Active and inactive are the calls of the source. How the source made its calls: active means growth percent below 10; inactive means the rest.

As to `Cc1cc(SC#N)ncn1`, the growth was 112% in the assay with DU-145 prostate; 95.1% in the assay with K-562 leukemia; 100% with MALME-3M melanoma; 93.3% in the assay on MDA-MB-231 breast; 105% with RXF 393 renal; 111% with SF-268 CNS. For the same compound, the growth with SF-295 CNS is 128%; in the assay on SF-539 CNS, 103%; in the assay on UACC-257 melanoma it was 103%; in the assay on M14 melanoma, 108%; in the assay on HCT-15 colon, 102%; with HT29 colon, 108%. Besides, the growth in the assay on SNB-75 CNS was 86.7%; in the assay on SNB-19 CNS it was 103%; with U251 CNS it was 103%; in the assay with PC-3 prostate it was 107%; in the assay on SK-MEL-5 melanoma, 100%; with UACC-62 melanoma, 93.5%. The results for the growth in the assay on LOX IMVI melanoma and with SK-MEL-28 melanoma were 93.7% and 114%, respectively.
As to `O=C(NNc1ccc(-c2ccccc2)nn1)c1ccc(F)cc1`, the growth in the assay with DU-145 prostate was 88.9%; with K-562 leukemia, 98.5%; with MALME-3M melanoma it was 109%; in the assay on MDA-MB-231 breast it was 94.5%; in the assay with RXF 393 renal it was 82.1%; in the assay on SF-268 CNS, 88.8%. Further, the growth is 95.3% in the assay on SF-295 CNS; 93.4% with SF-539 CNS; 108% in the assay on UACC-257 melanoma; 99.9% in the assay with M14 melanoma; 89% in the assay with HCT-15 colon; 96.1% with HT29 colon. In addition, the growth is 79.9% in the assay on SNB-75 CNS; 86.5% with SNB-19 CNS; 95.2% with U251 CNS; 105% with PC-3 prostate; 95.3% in the assay with SK-MEL-5 melanoma; 95.3% with UACC-62 melanoma. For the same compound, the values for the growth with LOX IMVI melanoma and with SK-MEL-28 melanoma were 98.9% and 110%, respectively.
Consider `CCN1CCN(CC(=O)Nc2nc3ccc(NCc4ccc(Cl)cc4)cc3s2)CC1`, for which the growth is 89.6% with DU-145 prostate; 2.71% (active) with K-562 leukemia; 0.984% (active) in the assay with MALME-3M melanoma; 51.9% in the assay on MDA-MB-231 breast; 51.2% in the assay with RXF 393 renal; 71% in the assay with SF-268 CNS. The growth was 81.6% with SF-295 CNS; 64.3% in the assay on SF-539 CNS; 7.11% (active) with UACC-257 melanoma; -76.6% (active) with M14 melanoma; 0.991% (active) in the assay on HCT-15 colon; 19.6% with HT29 colon. Moreover, the growth in the assay with SNB-75 CNS was 103%; in the assay with SNB-19 CNS it was 79.6%; with U251 CNS, 58.2%; in the assay with PC-3 prostate, 52.7%; with SK-MEL-5 melanoma, -37.9% (active); with UACC-62 melanoma, -12% (active). The growth was 16.9% in the assay on LOX IMVI melanoma and 24.7% in the assay on SK-MEL-28 melanoma.
Take `CN(C)CCOc1ccc(/C(=C(/CCCl)c2ccccc2)c2ccccc2)cc1`: the growth was 49.6% with DU-145 prostate; 1.34% (active) with K-562 leukemia; -57.8% (active) in the assay on MALME-3M melanoma; -11% (active) in the assay with MDA-MB-231 breast; -41.7% (active) in the assay with RXF 393 renal; 33% in the assay with SF-268 CNS. Also, the growth with SF-295 CNS is 4.51% (active); in the assay with SF-539 CNS it was 1.72% (active); in the assay on UACC-257 melanoma it was -52.4% (active); with M14 melanoma, -52.2% (active); in the assay with HCT-15 colon it was 23.9%; with HT29 colon, -78.8% (active). Moreover, the growth with SNB-75 CNS was 36.8%; in the assay on SNB-19 CNS, 36.2%; in the assay on U251 CNS, -54.6% (active); with PC-3 prostate it was 18.7%; with SK-MEL-5 melanoma, -98.3% (active); in the assay with UACC-62 melanoma, -21.7% (active). The growth in the assay on LOX IMVI melanoma is -84.6% (active); in the assay on SK-MEL-28 melanoma it was -30.3% (active).
`O=S(=O)(NCCNc1nccc(-c2c(-c3cccc(F)c3)nc3occn23)n1)c1ccc(C(F)(F)F)cc1`: the growth was 87.9% with DU-145 prostate; 69.8% with K-562 leukemia; 86.2% in the assay with MALME-3M melanoma; 86.9% in the assay on MDA-MB-231 breast; 67.9% in the assay with RXF 393 renal; 70.4% in the assay on SF-268 CNS. Moreover, the growth was 110% with SF-295 CNS; 109% with SF-539 CNS; 104% in the assay with UACC-257 melanoma; 95.4% with M14 melanoma; 95.5% in the assay on HCT-15 colon; 62.3% with HT29 colon. Moreover, the growth in the assay on SNB-75 CNS was 59.6%; in the assay with SNB-19 CNS it was 98%; in the assay on U251 CNS it was 92%; in the assay on PC-3 prostate, 55.2%; with SK-MEL-5 melanoma, 92%; in the assay with UACC-62 melanoma, 76.2%. Moreover, the growth was 95.8% in the assay on LOX IMVI melanoma and 78.7% in the assay with SK-MEL-28 melanoma.
For the compound `C=C(C)[C@@H]1CC[C@]2(c3ncc(C)o3)CC[C@]3(C)[C@H](CC[C@@H]4[C@@](C)(CCC#N)[C@H](C(=C)C)CC[C@]43C)[C@@H]12`, the growth in the assay with DU-145 prostate is -76.4% [100 µM] (active); in the assay with K-562 leukemia, 4.09% [100 µM] (active); in the assay with MALME-3M melanoma, -87.5% [100 µM] (active); with MDA-MB-231 breast, -96.1% [100 µM] (active); with RXF 393 renal, -83.6% [100 µM] (active); with SF-268 CNS it was -66.2% [100 µM] (active). Further, the growth was -81.7% [100 µM] (active) with SF-295 CNS; -94.3% [100 µM] (active) with SF-539 CNS; -80.5% [100 µM] (active) in the assay on UACC-257 melanoma; -68.4% [100 µM] (active) in the assay with M14 melanoma; -69.3% [100 µM] (active) in the assay with HCT-15 colon; -69.8% [100 µM] (active) in the assay on HT29 colon. The growth is -86.8% [100 µM] (active) in the assay with SNB-75 CNS; -95% [100 µM] (active) in the assay with SNB-19 CNS; -82.4% [100 µM] (active) in the assay on U251 CNS; -64.1% [100 µM] (active) in the assay on PC-3 prostate; -92.1% [100 µM] (active) with SK-MEL-5 melanoma; -91% [100 µM] (active) in the assay with UACC-62 melanoma. The growth in the assay with LOX IMVI melanoma is -83.6% [100 µM] (active); in the assay with SK-MEL-28 melanoma it was -89.1% [100 µM] (active).
As to `Cn1cc(-c2noc(C(=O)c3cn(C)c4ncccc34)n2)c2ccccc21`, the growth is 87.4% with DU-145 prostate; 76.1% in the assay with K-562 leukemia; 72.5% with MALME-3M melanoma; 70.3% in the assay on MDA-MB-231 breast; 88.5% in the assay with RXF 393 renal; 99.3% in the assay on SF-268 CNS. Moreover, the growth was 101% in the assay on SF-295 CNS; 90.2% with SF-539 CNS; 103% in the assay with UACC-257 melanoma; 98.7% in the assay with M14 melanoma; 65.2% with HCT-15 colon; 102% in the assay on HT29 colon. Further, the growth in the assay on SNB-75 CNS was 60.4%; in the assay on SNB-19 CNS it was 93.1%; with U251 CNS it was 89.2%; in the assay with PC-3 prostate it was 87%; with SK-MEL-5 melanoma, 87.9%; with UACC-62 melanoma, 91.8%. Moreover, the growth in the assay on LOX IMVI melanoma is 94.8%; in the assay with SK-MEL-28 melanoma, 100%.
